Methyltransferases – Primary Screen for Target Class Profiling of Small Molecule Inhibitors of Methyltransferases; purified enzyme, MTase-Glo SAH luminescence; stronger effect = lower value; calls only at 40 µM; actives 3.9% (n = 25,000); AID 1745853, 2022; call rule not given here
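Each enzyme was reacted with SAM and its substrate, with compounds tested once at 40 uM; SAH formed was read by MTase-Glo luminescence.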
* hit, by the source's call; i = inactive; + = active, no number. This is one part of a sample in which hits are shown more often than they occur. % is scaled to controls: 0 for no effect and ±100 for the full control effect.

SMILES | Methyltransferases
CC(=O)NCCNc1nc2c(-c3cccc(Br)c3)nnn2c2ccccc12 | i
CCCCCCCCCC(=O)NC(CN1CCOCC1)[C@H](O)c1ccccc1 (stereo partly drawn) | i
O=C(c1ccc(Cl)cc1)N1CCN(c2ccnc3cc(Cl)ccc23)CC1 | +
CCOc1ccc(C(=O)Cn2nc3n(C(C)C)c(=O)c4ccc(C(=O)NC(C)C)cc4n3c2=O)cc1 | i
CC(=O)c1c(C)cc(O[C@@H]2O[C@H](CO)[C@@H](O)[C@H](O)[C@H]2O)cc1O | i
CN1CCN(CCCNC(=O)CCc2nnc3n(Cc4ccccc4Cl)c(=O)c4ccccc4n23)CC1 | i
CNC(=O)c1ccccc1Nc1nc(Nc2ccc3c(c2OC)CCCC(N2CCN(CCO)CC2)C3)ncc1Cl (stereo not drawn) | +
CCCCNc1nc2c(-c3ccc(F)cc3)nnn2c2ccccc12 | i
CC1(C)CC(=O)C2=C(C1)NC(=S)NC2c1cccc(O)c1 (stereo not drawn) | i
O=c1cc(-c2ccccc2)oc2c(O)c(O)ccc12 | i
OCC1OC(Oc2cc(O)cc(/C=C/c3ccc(OC4OC(CO)C(O)C(O)C4O)cc3O)c2)C(O)C(O)C1O (stereo not drawn) | i
CN1CCN(C(=O)c2ccc3cc(CCNc4ncnc5ccc(C#N)cc45)ccc3c2)CC1 | +
CN1CC(=O)N(CC(=O)N[C@@H]2COCC[C@@H]2OCc2cscn2)C1=O | i
COc1cc2nc(N3CCN(C(=O)c4ccco4)C4CCCCC43)nc(N)c2cc1OC (stereo not drawn) | +
COc1cccc(-c2[nH]cnc2-c2ccccc2)c1OCCCN(C)C | i
CC(C)CCN1CCC(N2CCN(C(=O)c3ccc(Br)o3)CC2)C1=O (stereo not drawn) | i
COc1ccc2c(c1)c(NC(C)=O)c1n2CC(C)(C(=O)NC2CCCCC2)N(CCC(C)C)C1=O (stereo not drawn) | i
Cc1cccc(-c2[nH]c(C(C)(C)C)nc2-c2ccc3nccnc3c2)n1 | i
Cc1noc(C)c1C(=O)N1CC(N2C(=O)c3c(c(C)nn3-c3ccccc3)C2C)C1 (stereo not drawn) | i
O=C(CC1CCN(C(=O)C2CCCCC2)C1)NCc1ccccc1 (stereo not drawn) | i
CCCOc1ccc(C2NC(C(=O)O)Cc3c2[nH]c2ccccc32)cc1OC (stereo not drawn) | i
CCC(C)NC(=O)N1CCn2nnc(CCC(=O)N3CCOCC3)c2C1 (stereo not drawn) | i
COc1ccc(OC)c2c1cc1n2CC(C)(C(=O)NC2CCCCC2)N(Cc2ccccc2F)C1=O (stereo not drawn) | i
O=C(c1ccsc1)N1CCC2(CCCN(CC3CCC3)C2=O)C1 (stereo not drawn) | i
Cc1ccc(C#N)c(-c2cc(NCc3cccnc3)nc3[nH]ccc23)n1 | i
SMILES | Methyltransferases
COc1cc(C(O)CO)ccc1O (stereo not drawn) | i
CC(C)Cn1c(=O)c2ccc(C(=O)NC(C)C)cc2n2c(=O)n(Cc3cccc(F)c3)nc12 | i
Cn1c(=O)n(C)c2cc(S(=O)(=O)Nc3ccc(OCc4ccccc4)cc3)ccc21 | i
CC(C)[C@H](C(=O)Nc1ccc(C(=O)NO)cc1)c1ccccc1 | +
CC1=C(C(=O)N2CCC(CCC(=O)Nc3ccc4c(c3)OCCO4)CC2)OCCO1 | i
COc1ccccc1CNC(=O)C1(C)Cn2nc(-c3ccccc3)cc2C(=O)N1Cc1ccc2c(c1)OCO2 (stereo not drawn) | i
Cc1cc(C)c(NC(=O)Cn2c(=O)c3ccc(Cl)cc3n3nncc23)c(C)c1 | i
CC1(C(=O)NC2CCCCCC2)Cn2c(nc3ccccc32)C(=O)N1CCCN1CCOCC1 (stereo not drawn) | i
COc1cc2nc(-c3ccc(N4CCN(C)CC4)cc3)nc(NCCN3CCOCC3)c2cc1OC | i
C[C@@H](N)C1CCC(C(=O)Nc2ccncc2)CC1 (stereo partly drawn) | i
CC1(C(=O)NC2CCCCC2)Cn2c(nc3ccccc32)C(=O)N1CCc1ccc(Cl)cc1 (stereo not drawn) | i
COc1ccc2c(c1)C[C@H](C(=O)Nc1ccc(-c3cn[nH]c3)cc1OCCN(C)C)CO2 | +
CCCn1c(=O)c2ccc(Cl)cc2n2c(=O)n(CC(=O)Nc3ccc(C)cc3C)nc12 | i
Cc1ccccc1CNC(=O)c1cc2n(n1)CC(C)(C(=O)NCc1ccccc1)N(C)C2=O (stereo not drawn) | i
C[C@@H]1CC[C@]2(C(=O)OC3OC(CO)C(O)C(O)C3O)CC[C@]3(C)C(=CCC4[C@@]5(C)CC[C@H](O)[C@](C)(C(=O)O)C5CC[C@]43C)C2[C@]1(C)O (stereo partly drawn) | i
CC1(C)CC[C@@]2(C(=O)O[C@@H]3O[C@H](CO)[C@@H](O)[C@H](O)[C@H]3O)C(C1)C1=CCC3[C@@]4(C)CC[C@@H](O[C@@H]5O[C@H](C(=O)O)[C@@H](O[C@@H]6OC[C@@H](O)[C@H](O)[C@H]6O)[C@H](O[C@@H]6OC[C@](O)(CO)[C@H]6O)[C@H]5O)C(C)(C)C4CC[C@@]3(C)[C@]1(C)C[C@H]2O (stereo partly drawn) | i
c1cc(N[C@@H]2CCNC2)nc(-c2cnc3ccc(-c4cn[nH]c4)cn23)c1 | +
CCN1CC2(CCN(Cc3cc4c(cc3OC)OCCCO4)CC2)OC1=O | i
COc1ccc(OC)c2c1cc1n2CC(C)(C(=O)NC2CCCCCC2)N(Cc2cccnc2)C1=O (stereo not drawn) | i
COc1ccccc1CNC(=O)C1(C)Cn2c(cc3ccccc32)C(=O)N1Cc1ccc(Cl)cc1 (stereo not drawn) | i
